Structures are written as SMILES. Several values for one entry are separate records, joined by “and”; a condition that tells them apart may be missing. Identical values can stand only once. More than one record can exist for a structure, and the calls need not agree. Activity calls are given as the source filed them. The calls were made as follows: active = hit-call score of the fitted dose curve at least 0.9, where 1 is the maximum; inactive = score below 0.9.

Here are results for 13 compounds from PubChem BioAssay (EPA / NIEHS).

The assay in a line: CCTE_Shafer_MEA_dev_network_spike_number: CCTE's Neural Network Formation Assay for Number of Network Spikes, Shafer Lab (AID 2284048).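 Also: synchronized bursts across electrodes counted on days 5 7 9 12 and integrated as AUC.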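 As to AC50: fit as a loss of signal meaning fewer network spikes than DMSO.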 The essentials:
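Primary rat cortical neurons were seeded at 1.5 x 10^5 cells/well on PEI-coated 16-electrode MEA wells with laminin, exposed from plating day 0, compound renewed at DIV 5 and 9. Network spikes were recorded on days 5, 7, 9, 12 and summarized as trapezoidal AUC versus DMSO.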
The term AC50 denotes the concentration giving half of the maximal activity seen. `COP(=O)(OC)OC(Br)C(Cl)(Cl)Br` (stereo not given): the AC50 is 3.48 µM (active) and 13.2 µM (active).
For the compound `CCOP(=S)(OCC)Oc1ccc([N+](=O)[O-])cc1`, the call was inactive.
As for `CCOP(=O)(NC(C)C)Oc1ccc(SC)c(C)c1` (stereo not given), the AC50 was 79.5 µM (active) and the call was inactive.
For the compound `CCCSP(=O)(OCC)Oc1ccc(Br)cc1Cl` (stereo not given), the result was inactive.
Consider `CON=C(C(=O)OC)c1ccccc1CON=C(C)c1cccc(C(F)(F)F)c1`, for which the AC50 was 632 nM (active) and 884 nM (active).
Consider `CC(Oc1cccc(Cl)c1)C(=O)O` (stereo not given), for which the compound was classed as inactive.
On to `CCOP(=S)(OCC)Oc1cc(C)nc(C(C)C)n1`, for which the compound was classed as inactive.
Take `CCCSP(=O)(OCC)SCCC`: the compound was classed as inactive.
The same measure, in the same setting: as for `CCOP(=O)(OCC)Oc1cc(C)nc(C(C)C)n1`, the entry is “inactive”.
Take `CCOP(=S)(OCC)OC(Cl)C(Cl)(Cl)Cl` (stereo not given): the half-maximal activity concentration (AC50) is 23.1 µM (active) and the result was inactive.
`S=C1NCCN1`: the call was inactive.
Take `CCOP(=O)(SC(C)CC)N1CCSC1=O` (stereo not given): the result was inactive.
Still for that read-out and setting: in the case of `CCCCSP(=O)(SCCCC)SCCCC` it was “inactive”.
